# Hits are enriched below; roughly 1.3% of the tested compounds scored in any of these assays.
# Akt phos inh – blocks phosphorylation of Akt | Neuro2A IGF-stimulated pAkt S473 HTRF, 20 min; hits give low values | activity change, % for hits at 50 µM | actives 0.32% (n = 360,000); in the data active = activity change below about -80%; inconclusive = mostly about -51% to -80%; also: % is scaled to controls: 0 for no effect and ±100 for the full control effect
#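 Neuro2A cells in DMEM with 0.5% FBS, overnight at 37 deg C, given compound at single 50 µM final, then IGF (6 nM final) for 20 min at 37 deg C. Lysed; phospho-Akt Ser473 by HTRF after 24 h, 665/615 ratio.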
# RXFP1 antagonist – antagonists of human relaxin receptor RXFP1; Q9HBX9; HEK293-RXFP1, relaxin-stimulated cAMP HTRF, 30 min; hits give low values; activity change, negative = inhibition, % at 57.5 µM; actives 0.59% (n = 350,000);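 active = activity change of -60% or lower, but not beyond a set lower limit; inconclusive = change between -60% and -40%, or beyond the set limit; inactive = change above -40%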; also: % is scaled to controls: 0 for no effect and ±100 for the full control effect
# Target sequence (Q9HBX9 whole entry, looked up): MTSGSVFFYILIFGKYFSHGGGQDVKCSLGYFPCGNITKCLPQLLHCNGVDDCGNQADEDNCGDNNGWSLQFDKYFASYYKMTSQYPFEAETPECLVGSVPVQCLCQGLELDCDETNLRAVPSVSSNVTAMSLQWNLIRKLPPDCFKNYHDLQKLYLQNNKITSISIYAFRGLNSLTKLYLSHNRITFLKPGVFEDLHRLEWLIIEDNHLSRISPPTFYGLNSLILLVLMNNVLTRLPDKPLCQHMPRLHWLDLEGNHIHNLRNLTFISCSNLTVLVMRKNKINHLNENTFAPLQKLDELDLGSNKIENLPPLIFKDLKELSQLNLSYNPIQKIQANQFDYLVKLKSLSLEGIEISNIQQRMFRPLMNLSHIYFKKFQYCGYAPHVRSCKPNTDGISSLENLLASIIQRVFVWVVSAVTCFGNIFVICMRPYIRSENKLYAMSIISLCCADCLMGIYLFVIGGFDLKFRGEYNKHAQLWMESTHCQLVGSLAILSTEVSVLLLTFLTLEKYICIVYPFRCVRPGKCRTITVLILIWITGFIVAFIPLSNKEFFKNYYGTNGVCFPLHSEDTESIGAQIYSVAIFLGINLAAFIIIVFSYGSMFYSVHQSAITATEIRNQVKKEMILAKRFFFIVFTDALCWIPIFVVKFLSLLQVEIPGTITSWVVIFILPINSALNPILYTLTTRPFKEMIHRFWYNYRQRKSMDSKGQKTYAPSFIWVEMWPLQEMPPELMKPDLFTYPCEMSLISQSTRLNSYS
# gsp antag – antagonists of gsp mutant (McCune-Albright syndrome); gsp-mutant cells, cAMP HTRF, 30 min; Potency, µM (highest dose often 76.9 µM), without a hit: at the top dose activity change, negative = inhibition, hits mostly inhibitors; actives 0.4% (n = 340,000); calls by dose curve; cell line not stated here;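 also: intracellular cAMP measured with PDE inhibitor Ro 20-1724 present during compound exposure; potency is read from the fitted curve at half-maximal effect; % is scaled to controls: 0 for no effect and ±100 for the full control effect; nearly all actives have a fitted effect of over 65% in size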
#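 HTRF cAMP read-out (cAMP-d2 plus anti-cAMP antibody-K in lysis buffer, 30 min RT). Before lysis, cells are exposed to compounds with […] for 30 min at 37C in DPBS containing Ca/Mg, BSA and Tween 20.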
# RXFP1 ag – agonists of human relaxin receptor RXFP1; Potency, µM (highest dose often 57.5 µM), without a hit: at the highest dose activation, usual class: activators; AID 2676; HEK293T-RXFP1 cAMP TR-FRET, 30 min; response scale: percent of porcine relaxin response, buffer zero; actives 0.3% (n = 370,000); Q9HBX9; active = well fitted activation curve with a large enough effect; inconclusive = small, poorly fitted or top-dose-only effect; also: potency is read from the fitted curve at half-maximal effect; % is scaled to controls: 0 for no effect and ±100 for the full control effect; nearly all actives have a fitted effect of over 60% in size
#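 HEK293 cells stably expressing RXFP1, treated 30 min at 37C with compounds plus PDE4 inhibitor Ro 20174; cAMP measured by HTRF TR-FRET. Normalized to buffer and 29 nM porcine relaxin; EC50 by Hill fit.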
# gsp agonist – agonists of gsp mutant (McCune-Albright syndrome). AID 624287. gsp mutant cells, cAMP HTRF, 30 min. actives 0.13% (n = 340,000). Potency, µM (top dose mostly 76.9 µM), for inactives: at the highest dose activation (cAMP increase), actives largely listed as activators; active = well fitted activation curve with a large enough effect; inconclusive = small, poorly fitted or top-dose-only effect, or another doubt; inactive = no such curve, though single readings can be large or run the other way; cell line not stated here;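 also: phosphodiesterase inhibitor Ro 20-1724 added with compounds to block cAMP breakdown; potency is read from the fitted curve at half-maximal effect; nearly all actives have a fitted effect of over 60% in size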
#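 Cells stably selected in G418 were plated at 2000/well, grown 16-24 hr, then given compounds in DMSO with the PDE inhibitor […] (300 uM solution added) for 30 min at 37C; cAMP was read by HTRF.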
# TSHR antagonist – blocks TSH signaling through the human TSH receptor | P16473 | activity change, negative = inhibition, % at 11.5 µM | actives 0.2% (n = 330,000) | TSHR-expressing cells, TSH-stimulated cAMP HTRF, 2 h; hits give low values;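 active = activity change below a set negative limit, meaning inhibition stronger than a set level, cut at about -70% in these data; inconclusive = activity change between two set negative limits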; also: % is scaled to controls: 0 for no effect and ±100 for the full control effect
#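 TSHR-expressing cells, 200/well, pre-treated with compound, then stimulated with EC80 TSH (4nM final) for 2 hours at 37 deg C. cAMP measured by competitive HTRF: anti-cAMP cryptate antibody in lysis buffer plus cAMP-d2, read after 30 minutes at room temperature.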
# Active calls of the source: *; i = inactive; ? = inconclusive; nt = not tested or not shown; [ ] = remark or other dose.
SMILES,Akt phos inh,RXFP1 antagonist,gsp antag,RXFP1 ag,gsp agonist,TSHR antagonist
O=C(Nc1cccc(/C=C/c2ccccn2)c1)c1ccc(-n2cncn2)c([N+](=O)[O-])c1,i,-25,40µM*,2%,-2%[15.4 µM],-21
COC(=O)c1cc(Cl)ccc1OC,nt,13,nt,nt,nt,nt
CC(C)(C)C(=O)Nc1ccccc1C(=O)OCc1cc(=O)n2ccsc2n1,nt,2,nt,0%,nt,nt
NS(=O)(=O)c1cc(C(=O)NN2C[C@H]3[C@H]4CCC(C4)[C@H]3C2)ccc1Cl,nt,-7,nt,nt,nt,nt
O=C1COc2ccc(S(=O)(=O)Nc3ccc(F)cc3)cc2N1,i,33,-2%,1%,2.2µM*,1
CCc1cc(CNC(=O)CC2C(=O)NCCN2Cc2ccc(-c3ccccc3)cc2)on1 (stereo unspecified),i,-12,-6%,1%,-9%,-113*
Cc1ccc(/C=N/NC(=O)c2cc3c(ccc4ccccc43)o2)o1,i,-5,-8%,4%,-26%,-11
COc1ccc(-c2noc(CSc3nnc(C)n3-c3ccc(C)c(C)c3)n2)c(OC)c1,nt,-11,nt,-1%,nt,nt
NC(=O)C1CCN(c2nc(-c3ccccc3[N+](=O)[O-])cs2)CC1,nt,nt,nt,nt,nt,-1
O=C(N/N=C/c1cc(Br)c(O)c(Br)c1)c1cc2c(ccc3ccccc32)o1,i,-100*,-30%,6%,-36%[15.4 µM],-9
Cc1ccc(C(=O)NCCSc2c(C)[nH]c3ccccc23)cc1[N+](=O)[O-],i,-30,35µM*,2%,-39%,-4
CCOC(=O)C(NC(=O)c1ccccc1Cl)(Nc1ccc(C)c(C)c1)C(F)(F)F (stereo unspecified),i,-2,-11%,2%,15%,-2
CCOC(=O)C1=C(C)NC(=O)NC1C1CC=CCC1 (stereo unspecified),i,-9,11%,1%,5%,0
CN1CCCN(C(=O)c2cc(-c3cccc4ccccc34)nc3ccccc23)CC1,i,-26,0%,5%,-5%[15.4 µM],-77*
Cc1cc(NC(=O)CSc2ncnc3c2cnn3-c2cccc(Cl)c2)no1,i,6,-11%,6.3µM*,-10%,8
COc1ccc(Nc2nc3ccccc3nc2NS(=O)(=O)c2cccs2)c(OC)c1,i,2,-9%,6%,-13%,-5
c1ccn2c(SCc3ccc4c(c3)OCCO4)nnc2c1,i,nt,0%,0%,?,12
O=C(/C=C/c1ccc(-c2ccccc2[N+](=O)[O-])o1)c1ccco1,i,-64*,?,1%,-15%[15.4 µM],-6
CC(C)(C)NC(=O)CSc1nncn1NCc1cccc2ccccc12,-113%*,-6,0%,0%,-2%,-4
CC(=O)N(CCC(c1ccccc1)c1ccco1)Cc1cccs1 (stereo unspecified),i,-6,-6%,-1%,6%,-91*
CCOC(=O)c1ccc(NC(=O)CCc2nc(-c3cccc(C)c3)no2)cc1,i,-21,35µM*,2%,-11%,-16
CC(C)(C)c1ccc(C(=O)/C(C#N)=C/c2cccs2)cc1,i,-87*,-10%,3%,6%,14
Cc1cc(C)n(-c2nc(NCCCN(C)C)c3c4c(sc3n2)COC(C)(C)C4)n1,i,-9,4%,-3%,6%[15.4 µM],17
CC(=O)Nc1ccc(N(C(=O)c2ccco2)C(C(=O)NC2CCCC2)c2ccncc2)cc1 (stereo unspecified),i,7,15%,1%,-2%[15.4 µM],3
CCC(Sc1nc2cc3c(cc2c(=O)n1CCCC(=O)NCc1ccc2c(c1)OCO2)OCO3)C(=O)NCCCOC (stereo unspecified),nt,-106*,nt,2%,nt,nt
SMILES,Akt phos inh,RXFP1 antagonist,gsp antag,RXFP1 ag,gsp agonist,TSHR antagonist
Cc1c(C(=O)NCc2cccc(C(F)(F)F)c2)sc(=O)n1Cc1ccccc1F,i,nt,nt,nt,nt,nt
COCCCNC(=O)c1sc2nc(C)c(C(=O)Nc3ccc(Cl)cc3)c(-c3ccc(Br)cc3)c2c1N,nt,-16,nt,35µM*,nt,nt
CNc1nc(N)nc(-c2cc(Cl)ccc2OC)n1,i,7,0%,0%,2%,-9
CCC(C(=O)NC1CC1)n1nc(C)c2c(C)n(-c3ccc(C)cc3)nc2c1=O (stereo unspecified),i,?,6%,2%,3%,-7
CCCCCCCCCn1c2c(c(=N)c3c1CCC3)CCCC2,i,-81*,-1%,-1%,?,-6
CN(C(=O)c1cccc(NC(=O)Cc2ccc(NC(=O)C3CCCN(S(=O)(=O)c4cccc([N+](=O)[O-])c4)C3)cc2)c1)C1CCCC1 (stereo unspecified),i,nt,-6%,nt,nt,nt
CCCNC(=O)C(Cc1ccc(F)cc1)NC(=O)c1ccc(C#N)cc1 (stereo unspecified),i,nt,10%,-1%,-32%,3
COc1ccc(C(=O)c2cn(Cc3cccc(C)c3)c3cc4c(cc3c2=O)OCCO4)cc1OC,nt,-81*,nt,1%,nt,nt
COc1ccc(-c2cc3nc(-c4ccccc4)cc(N4CCCC(O)C4)n3n2)cc1 (stereo unspecified),i,-3,35µM*,15%,?,-1
CC(CCc1ccccc1)NC(=O)c1cccc(F)c1 (stereo unspecified),i,-12,8%,1%,-10%[15.4 µM],-11
CN(C)S(=O)(=O)Oc1cccc(C(=O)Nc2ccc(Cl)c(Cl)c2)c1,i,-6,?,0%,4%,?
O=C(O)C1CCC1,nt,10,nt,nt,nt,nt
COc1cccc(NC(=O)Nc2cc(-c3cn4cccnc4n3)ccc2OC)c1,nt,nt,nt,7%,nt,nt
O=C1CSC(=S)N1N=Cc1cccc(OCc2ccccc2)c1,i,-95*,nt,nt,-54%,nt
CC1CCCCC1NC(=O)CCCCCn1c(=S)[nH]c2ccsc2c1=O (stereo unspecified),nt,-73*,3%,4%,2%,-5
CCOc1ccc(NC(=O)CN(c2ccc(C)cc2)S(=O)(=O)c2c(C)nn(C)c2C)cc1,nt,-6,-4%,3%,-17%,6
O=C(O)c1ccc(C[n+]2c(-c3ccccc3)csc2Nc2ccccc2)cc1,i,-5,-21%,-1%,-16%,1
O=[N+]([O-])c1ccc(NN=Cc2cc(Br)ccc2O)nc1,i,-74*,-2%,nt,34%,nt
Cc1ccc(C(=O)Nc2c(C)n(C)n(-c3ccccc3)c2=O)cc1S(=O)(=O)N1CCOCC1,i,5,8%,0%,11%,0
C=CCn1c(C)c(C(C)=O)c(N2CCN(c3ccccc3)CC2)nc1=S,-105%*,-5,2%,0%,-106%,2
O=C(Nc1ccc2c(c1)OCO2)N1CCN(C/C=C/c2ccccc2)CC1,-83%*,-5,2%,0%,3%,-8
CCC(=O)c1ccc(OCC(=O)OCC(=O)NCC2CCCCC2)cc1,i,-10,0%,2%,19%,-4
CCCCN(C(=O)CCSc1ccc(F)cc1)c1c(N)n(Cc2ccccc2)c(=O)[nH]c1=O,i,-11,?,1%,-14%,-3
CC/C=C(\C(=O)N[C@H]1C(=O)N2C(C(=O)OCOC(=O)C(C)(C)C)=C(COC(N)=O)CS[C@H]12)c1csc(N)n1,nt,-6,nt,nt,nt,nt
